Measurements as given in PubChem BioAssay AID932 (The Scripps Research Institute Molecular Screening Center, 2007).
Hit rate of the full screen: of about 200,000 compounds, about 5,100 (2.5%) were called active.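 How the source made its calls: active means activation above the screen-wide mean activation plus 3 SD (cut at about 130% in these data); inactive means the rest.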 The entries come from a sample that favours actives as a whole.

Test: potentiators of IFN-gamma driven STAT1 reporter – cell-based, HTS, luciferase reporter, primary screen (AID 932);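 further: raw ratio to IFN-gamma control signal so 100% means no change and 0% no light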
Conditions: NIH 3T3 STAT1-luciferase reporter, luminescence, at 5.5 µM, hits give high values, 100% = IFN-gamma alone, no compound

Activation (% of control), active:
CCOC(=O)CNC(=O)c1nn(-c2cccc(OC)c2)c(=O)c2ccccc12 130%
O=C(c1cnn(-c2ccc(Cl)cc2)c1)c1ccccc1O 137%
O=C(NNC(=S)Nc1ccc(Br)cc1Cl)c1ccco1 140%
Cc1nn(-c2ccc([N+](=O)[O-])cc2)c(N)c1-c1ccccc1 164%
N/C(=N\OC(=O)CCC1CCCCC1)c1ccccn1 130%
Cc1ccc(-c2cn3cc([N+](=O)[O-])ccc3n2)cc1 133%
CN1CCN(c2ccc(NC(=O)c3ccc4c(c3)OCCO4)cc2Cl)CC1 144%
Cc1ccn(-c2cccc(-n3ccc(C)n3)n2)n1 135%
O=C(Nc1ccc(Oc2ccccc2)cc1)c1ccco1 132%
CC(C)(C)C(=O)c1cnc(Nc2ccccc2)s1 156%
Clc1ccc(-c2cc(C3CCNCC3)[nH]n2)c(Cl)c1 135%
O=C(N/N=C/c1ccc2c(c1)OCO2)C(=O)N1CCCC1 132%
CC1CN/C(=C\C(=O)c2ccc(Br)cc2)C(=O)N1 (configuration not stated) 172%
CCCNC(=O)c1c(Cl)cnn1-c1ccc(C)cc1 142%

Activation (% of control), inactive:
COc1ccccc1Oc1nc(-c2cccnc2)nc2ccccc12 102%
COc1ccc(-n2nc3c(c2NC(=O)c2ccc(N4C(=O)CCC4=O)cc2)CSC3)cc1 96.7%
C=CCN1C(=O)C(O)(CC(=O)c2ccccn2)c2ccccc21 (configuration not stated) 104%
O=C(Oc1ccc([N+](=O)[O-])cc1)c1ccc2ccccc2n1 94.7%
Cc1nc2ccccn2c1C(=O)NN=C1CCN(C)CC1 96.3%
O=C(NCc1ccccc1)C1=C[C@@H](c2ccc(C(F)(F)F)cc2)C[C@@H](OCc2ccc(CO)cc2)O1 106%
CCOC(=O)c1sc2nc(SC)nc(-c3ccccc3)c2c1N 90%
O=C(Nn1c(-c2ccccc2)nc2ccccc2c1=O)c1ccc([N+](=O)[O-])cc1 95.4%
CCCCN1C(=O)CCC(C(=O)O)C1c1ccc(OC)cc1 (configuration not stated) 107%
CC1(C)CC(=O)C/C(=N\NC(=O)c2cccs2)C1 101%
N#Cc1c(NC(=O)CCCl)sc2c1CCCCC2 101%
Cc1ccc(C2NC(C(=O)O)CS2)cc1 (configuration not stated) 106%
CS(=O)(=O)n1nc(-c2ccccc2)nc1NCc1ccco1 102%
COC(=O)[C@H]1Cc2cnoc2C[C@]1(C)C(=O)O 106%
CN(c1ccc(C(=O)NCc2ccccn2)cc1)S(C)(=O)=O 106%
O=C(CCN1CCCCC1)N=Nc1c(O)[nH]c2ccccc12 93.5%
C=C(C)C(=O)Nc1cccc(C(C)=O)c1 102%
N/C(=N\OC(=O)c1ccc([N+](=O)[O-])cc1)c1ccccn1 81.4%
CN(C(=O)c1ccno1)c1nnc(-c2cccnc2)s1 102%
COc1ccc(C(=S)Nc2ccccc2)cc1 118%
CN(C)/C=C(/C(=O)c1ccc(F)cc1)S(=O)(=O)c1ccc(F)cc1 106%
O=C(Cc1csc(Nc2nc(=S)[nH]c3ccccc23)n1)NCCCN1CCN(c2cccc(Cl)c2)CC1 90.9%
COc1ccc(/C=N/NC(=O)Nc2ccc3nsnc3c2)c(OC)c1 114%
O=C(Nc1cccc(Cl)c1N1CCOCC1)c1ccc2c(c1)OCCO2 92.9%
CCOC(=O)c1ccc[n+](CC(=O)Nc2ccccc2OC(F)F)c1 98.5%
COC(=O)c1ccc(CN2CCN(CCCc3ccccc3)C(CCO)C2)cc1 (configuration not stated) 96.7%
Cc1cccc(N=Nc2c(C)[nH]n(-c3ccccc3)c2=O)c1 112%
S=C(Nc1ccc(Br)cc1Cl)NC1CCN(Cc2ccccc2)CC1 100%
O=C(Cc1cccc2ccccc12)NCCC1=CCCCC1 101%
O=C(C[n+]1ccccc1)N/N=C/c1ccc(O)cc1 97.6%
O=C(Cn1c(-c2ccccn2)nc2ccccc21)NCCN1CCOCC1 101%
CCOC(=O)Cc1csc(NC(=O)COc2ccc3c(C)cc(=O)oc3c2)n1 102%
CCOC(=O)c1ccc(NC(=O)c2cc(=O)[nH]c3ccccc23)cc1 102%
Cc1ncc(CC(=O)n2cc(C(=O)c3cc(Cl)ccc3O)cn2)s1 103%
Cc1nnc(NC(=O)/C=C/c2ccco2)s1 105%
COc1cc(CN2CCN(Cc3ccc(C)cc3)CC2)c([N+](=O)[O-])cc1OC 90.7%
CCn1ccnc1CN1CCCC(C(=O)c2ccc3c4c(cccc24)CC3)C1 (configuration not stated) 89.5%
C/C(=N\Nc1nc(Nc2ccccc2)nc(N2CCOCC2)n1)c1cccs1 92.8%
O=C(Nc1ccc(Sc2ccc(Br)cc2)cc1)c1ccco1 93.9%
CC(C)C(=O)Nc1cccc(NC(=O)c2ccc([N+](=O)[O-])cc2Cl)c1 112%
COc1ccc(OCC(=O)NNC(=O)c2cccc(C)c2)cc1 103%
CCOC(=O)c1cc(NC(=O)c2cccnc2)cc(C(=O)OCC)c1 96.5%
COc1ccc(NC(=O)N2CCCC(c3nc(-c4ccc(F)cc4)no3)C2)cc1 (configuration not stated) 102%
CSc1ccc(C#N)cc1NC(=O)c1cccc(Cl)c1 106%
COc1ccc2nc(Nc3nc4cc5c(cc4s3)OCCO5)sc2c1 114%
O=C(CNC(=O)COc1ccccc1)NCCc1ccccn1 104%
CC(C)(C)NS(=O)(=O)c1ccc(NC(=O)NC2CCCCC2)cc1 103%
N/C(=N\OC(=O)N1c2ccccc2Sc2ccccc21)c1ccc(Br)cc1 92.7%
COc1cc(OC)c(C(=O)OCC(=O)N2CC(=O)Nc3ccccc32)cc1OC 97%
CCOC(=O)N1CCC(NC(=O)c2ccc3nc(N4CCOCC4)sc3c2)CC1 102%
CCOC(=O)N/N=C/c1cccnc1 102%
Cc1cc(C)nc(NNC2=CC(=O)CC(C)(C)C2)n1 115%
CCOC(=O)c1c(NC(=S)NC(=O)/C=C/c2cccs2)sc(C)c1C 105%
